From PubChem
ANO1 activ: activates or potentiates the mouse TMEM16A chloride channel; B-score at 10 µM; HEK293 TMEM16A/YFP-H148Q/I152L, iodide quench fluorescence; stronger effect = lower value; 0.3% of 340,000 active; AID 623877;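 active means fluorescence-ratio B-score plate-corrected deviation score at least 3 library SD below zero, with starting fluorescence score within 5 deviations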;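 further: channel opened by trigger with iodide after compound preincubation; score built on the fluorescence ratio of max minus min over baseline; more negative score means more quench and so TMEM16A activation or potentiation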
Jurkat NFkB inh: inhibitors of the PMA/ionomycin-induced NF-kB reporter in Jurkat cells. AID 435003. inhibition, % at 4 µM. PMA/ionomycin-induced NF-kB luciferase reporter, luminescence. 0.53% of 330,000 active; in the data active means inhibition above about 50%
ANO1 block: blocks the mouse calcium-activated chloride channel TMEM16A. Q8BHY3. HEK293 TMEM16A/YFP iodide influx fluorescence, ionomycin. normalized B-score (activity score, 25-100; higher = stronger inhibition) at 10 µM. 1.2% of 310,000 active;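 active means ratio plate-corrected score three or more library SD toward inhibition, starting fluorescence score within five deviations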;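 further: score derived from kinetic fluorescence span divided by baseline fluorescence per well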
KLF5 inhibitor: suppresses KLF5 promoter-driven expression | DLD-1 KLF5 promoter-luciferase reporter, luminescence | inhibition, % at 5 µM | 0.23% of 290,000 active | AID 1700;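 active means inhibition above a per-plate limit of that plate's mean compound inhibition plus 3 SD, cut at about 60% in these data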;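 further: 0% = DMSO wells and 100% = LY294002 at 200 µM; higher means less KLF5 promoter-driven luciferase light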
aSyn 5UTR inh: MLPCN primary screen, SNCA 5' untranslated region. alpha-synuclein 5'UTR reporter, inhibitor activity. inhibition, % (tested at 7.5 µM). 0.82% of 300,000 active. AID 1813; in the data active means inhibition above about 60%;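 further: H4 neuroglioblastoma cells stably carrying SNCA 5'UTR luciferase fusion; 0% = DMSO wells and 100% = positive control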
697 NFkB inh: inhibitors of the PMA/ionomycin-induced NF-kB reporter in 697 B cells. 697 B-cell NF-kB luciferase reporter, 16 h. inhibition, % at 4 µM. 0.33% of 330,000 active; in the data active means inhibition above about 35%
* = called active by the depositor; i = inactive; x = no result given. Rows were chosen to be rich in hits. Some 2.5% of all compounds tested hit in one or more screens of this group.

SMILES	ANO1 activ	Jurkat NFkB inh	ANO1 block	KLF5 inhibitor	aSyn 5UTR inh	697 NFkB inh
CN(c1ccccc1)S(=O)(=O)c1cccc(NS(=O)(=O)c2cccc(C(=O)O)c2)c1	i	-1	x	x	x	-23
CC(C)(c1ccccc1)c1ccc(OCC(O)CNC2CCN(Cc3ccccc3)CC2)cc1 (stereo unspecified)	i	6	100*	-20	44	-18
Cc1ccc(OC(C)C(=O)Nc2ccc3c(c2)n(C)c(=O)n3C)c(C)c1 (stereo unspecified)	i	2	i	-27	0	-8
CC(C)Cn1c(=O)c2c(nc3n2CCCN3CCc2ccccc2)n(C)c1=O	i	14	25*	-23	-1	-25
COc1ccc(C(CNC(=O)c2ccc(N3CCCC3=O)cc2)N(C)C)cc1 (stereo unspecified)	i	8	25*	7	-38	0
Cc1ccccc1C1=NC(C(F)(F)F)(C(F)(F)F)c2c(n(C)c(=O)n(C)c2=O)N1	i	14	i	-3	-3	8
Cc1ccc(C(=O)Nc2ccc(N3CCN(C)CC3)cc2)cc1	i	-91	i	-96	-88	-86
O=C(O)/C=C1\NC(=O)c2ccccc21	i	-10	i	-3	16	3
COc1ccc(Cl)cc1C(Nc1cccnc1)c1ccc2cccnc2c1O (stereo unspecified)	i	6	i	57	52	-58
Cc1cn2c(nc1=O)OC1CC2OC1CO (stereo unspecified)	i	-2	i	-21	13	21
COc1ccc(C(=O)Nn2c(SCC(=O)N3CCC(C)CC3)nc3ccccc3c2=O)cc1	i	-57	i	14	83*	-130
O=C1C(Cl)=C(Nc2ccc3cn[nH]c3c2)C(=O)c2ccccc21	i	x	i	-28	100*	x
O=C(c1ccccc1)N1CCSc2sccc2C1=O	i	x	x	10	97*	x
CC(=O)c1cn(CC(=O)NCC2CCCO2)c2ccccc12 (stereo unspecified)	-4.8*	-12	i	-11	-14	-37
CCN(CC)S(=O)(=O)c1ccc(C(=O)Nc2ccc(OCC(=O)N3CCOCC3)cc2)cc1	-12*	11	i	-6	22	21
Cc1ccc(C(C)(C)NC(=O)C2CCC(=O)N(Cc3ccccc3F)C2)cc1 (stereo unspecified)	i	15	i	-54	-15	-3
COCCNc1nc(C)cc(-c2cc(C(=O)NCc3ccccc3)on2)n1	i	-6	i	x	5	13
OC(CN1CCN(c2ccccc2Cl)CC1)c1ccccc1 (stereo unspecified)	i	-2	i	-5	-31	2
COCCCNC(=S)N(CCO)Cc1cc2cc3c(cc2[nH]c1=O)OCO3	i	-10	i	-36	-11	5
Cc1nn(C(C)C(=O)NC2CCCCC2)c(=O)c2nn(-c3ccccc3)c(C)c12 (stereo unspecified)	i	5	i	-44	22	5
Cc1cc(C)c(NC(=O)CCN2CCN(Cc3ccccc3)CC2)c(C)c1	i	4	i	x	98*	-8
CCCC1=NN(C(=O)C(=O)Nc2ccc(Br)cc2)C(O)(C(F)(F)F)C1 (stereo unspecified)	i	-4	25*	-46	9	6
O=C(CC1C[C@H](C(=O)N2CCOCC2)[C@@]2(CCC3CCCC3)c3[nH]c4ccccc4c3CCN2C1=O)NCCCn1ccnc1 (stereo partly specified)	x	6	x	x	x	10
O=C(CSc1n[nH]c(=O)n1Cc1ccco1)Nc1ccccc1	i	8	i	-21	5	11
Cc1oc2c(cc(NS(=O)(=O)c3ccc(F)cc3)c3ccccc32)c1C(=O)O	i	-3	i	6	10	-35
SMILES	ANO1 activ	Jurkat NFkB inh	ANO1 block	KLF5 inhibitor	aSyn 5UTR inh	697 NFkB inh
C=CCOc1ccc(CNn2nnnc2N)cc1	-14*	-10	i	-25	-21	-10
O=C1CC(O)(C(F)F)Oc2ccc3ccccc3c21 (stereo unspecified)	i	-11	i	1	0	-10
CCn1c(=O)c(CCC(=O)N2CCN(c3ccccn3)CC2)c(C)c2c(C)nn(-c3ccccc3)c21	i	6	i	2	-4	-31
CCCN(CCC)S(=O)(=O)c1ccc(C(=O)Nc2nnc(-c3cc(OC)cc(OC)c3)o2)cc1	i	9	100*	26	82*	-8
Cc1ccc(C(=O)Nc2cccc(C(F)(F)F)c2)cc1NC(=O)c1c[nH]c2cc(C(F)(F)F)ccc2c1=O	i	-8	x	x	x	-25
Cc1ccc(CN/C=C/C(=O)c2ccc(Br)cc2)cc1	i	-15	100*	7	-31	-28
CCCCNC1=CC(=O)C(=O)c2ccccc21	i	-3	i	-12	40	14
CCCNC(=O)c1ccc2c(=O)c(O)c(-c3cccc(Br)c3)[nH]c2c1	i	3	i	x	84*	-57
COc1ccccc1NC(=O)CC12CC3CC(CC(Br)(C3)C1)C2	i	-15	i	-40	12	11
CC(C(=O)N1CCc2ccccc21)N1CCN(S(=O)(=O)c2cccc(C(F)(F)F)c2)CC1 (stereo unspecified)	i	5	x	x	x	9
Cc1ccc(NC(=O)c2cccs2)cc1NC(=O)c1ccc(F)cc1	i	11	i	-26	22	-5
O=C1C=C(N2CCOCC2)c2ccccc2C1=O	i	29	i	-17	114*	19
CCOC(=O)c1ccc(N2CN(CC)CNC2=S)cc1	i	-4	i	5	64*	-16
COc1cccc(NC(=O)C(C)Sc2nnc(C3CC3)n2C2CC2)c1 (stereo unspecified)	-32*	8	x	x	x	11
C=C(C)Cn1c(C)cc(C)c(S(=O)(=O)c2cccc(C)c2)c1=O	i	3	100*	2	11	-12
CCC(C)n1ncn(-c2ccc(N3CCN(c4ccc(O)cc4)CC3)cc2)c1=O (stereo unspecified)	i	4	i	57	73*	5
O=C(c1cc(C2CC2)nc2ccccc12)N1N=C(C(F)F)CC1(O)C(F)F (stereo unspecified)	i	3	i	-42	26	9
CC(C)CC(=O)NC(Nc1ccccc1F)C(Cl)(Cl)Cl (stereo unspecified)	i	-9	i	-25	-16	9
Cc1ccc(C(=O)NNC(=S)NC(=O)c2ccc(Cl)cc2Cl)cc1	i	9	100*	-1	-1	16
CCN(C(=O)c1cnc(N2CCN(c3ncccn3)CC2)c2ccccc12)c1cccc(Cl)c1	i	-6	100*	21	-18	-83
Cc1cc(=O)[nH]c(SCC(=O)Nc2ccc(Br)cc2)c1C#N	i	2	100*	-117	-9	-5
